Screening data deposited in PubChem by several laboratories.
Rows were chosen to be rich in hits. Some 4.1% of all compounds tested hit in one or more screens of this group.
Mdm2-MdmX inh – inhibitors of human Mdm2-MdmX association, primary screen, cell-based, luminescence, split luciferase, SaOS-2, uHTS | SaOS-2 split-luciferase Mdm2/MdmX complementation | 3% of 330,000 active | inhibition, % at 8 µM | Protein Mdm4 (Homo sapiens) + E3 ubiquitin-protein ligase Mdm2 (Homo sapiens), …;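 active means inhibition of at least 50% at 8 µM in the primary screen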
KLF5 inh – KLF5 expression inhibitors, primary screen, DLD-1 cells, luminescence. DLD-1 KLF5 promoter-luciferase reporter. inhibition, % at 5 µM. 0.23% of 290,000 active. AID 1700, 2009;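 active means inhibition above a per-plate limit of that plate's mean compound inhibition plus 3 SD, cut at about 60% in these data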;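 further: 0% = DMSO wells and 100% = LY294002 at 200 µM; higher means less KLF5 promoter-driven luciferase light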
Gli-Sufu antag – Gli-Sufu pathway antagonists, primary screen, luciferase luminescence, Sufu-KO-LIGHT cells, uHTS. Sufu-KO-LIGHT fibroblasts, Gli luciferase reporter luminescence. inhibition, % at 5 µM. 0.74% of 340,000 active. AID 588413, 2011;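 active means inhibition above about 55%, limit read from the data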;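 further: 0% = DMSO-treated cells and 100% = wells with medium but no cells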
aSyn UTR inh – MLPCN primary screen, SNCA 5' untranslated region; alpha-synuclein 5'UTR reporter, inhibitor activity; inhibition, % (tested at 7.5 µM); 0.82% of 300,000 active; AID 1813, 2009; in the data active means inhibition above about 60%;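 further: H4 neuroglioblastoma cells stably carrying SNCA 5'UTR luciferase fusion; 0% = DMSO wells and 100% = positive control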
697 NFkB inh – inhibitors of PMA/ionomycin-induced NF-kB reporter, 697 cells, primary screen, B-cell NF-kB inhibitor project, cell-based, luminescence, uHTS | 0.33% of 330,000 active | AID 435022, 2010 | inhibition, % at 4 µM | 697 B-cell NF-kB luciferase reporter, 16 h; in the data active means inhibition above about 35%
Jurkat NFkB inh – inhibitors of induced NF-kB luciferase reporter, primary screen, TCR NF-kB activation inhibitor project, cell-based, luminescence, uHTS. Jurkat, PMA/ionomycin-induced NF-kB luciferase reporter. inhibition, % at 4 µM. 0.53% of 330,000 active. AID 435003, 2010; in the data active means inhibition above about 50%
The depositor's hits bear a star.

Screening COc1ccc(C(=O)CCC(=O)Nc2cccnc2)cc1OC returned Mdm2-MdmX inh 15.8, KLF5 inh 3.6, Gli-Sufu antag 14.0, aSyn UTR inh 4.6, 697 NFkB inh -1.3 and Jurkat NFkB inh -4.6.
`CN(C)c1ccc(C=c2c3cc(O)ccc3n3c2cc(-c2ccccc2)[n+]3C)cc1` gave Gli-Sufu antag 71.8*.
`O=[N+]([O-])c1cc(CN2CCN(c3cccc(C(F)(F)F)c3)CC2)c2cccnc2c1O` gave Mdm2-MdmX inh 24.3, KLF5 inh 14.2, Gli-Sufu antag 28.4, aSyn UTR inh 70.8*, 697 NFkB inh -29.9 and Jurkat NFkB inh 21.5.
COc1ccc(C(=O)N/N=C/c2sc3ccccc3c2O)cc1 was read as KLF5 inh -12.5, Gli-Sufu antag 17.1 and aSyn UTR inh 83.8*.
For Cc1c(C)c2ccc(OCC(=O)N3CCN(c4ccc(F)cc4)CC3)c(C)c2oc1=O the results were Mdm2-MdmX inh 10.7, KLF5 inh -5.3, Gli-Sufu antag -1.2, aSyn UTR inh -8.0, 697 NFkB inh 5.3 and Jurkat NFkB inh 5.5.
Cc1c(Cl)cccc1NC(=O)NCc1cccnc1 was read as Mdm2-MdmX inh 18.4, KLF5 inh -4.9, Gli-Sufu antag -2.5, aSyn UTR inh 7.9, 697 NFkB inh -28.9 and Jurkat NFkB inh -2.4.
`O=C(Nc1cc2nn(-c3ccccc3)nc2cc1Cl)c1ccco1` gave Mdm2-MdmX inh 19.0, KLF5 inh -36.5, Gli-Sufu antag -61.1, aSyn UTR inh -128.8, 697 NFkB inh -152.4 and Jurkat NFkB inh -114.8.
Cc1ccc(-n2nc3ccc(N)cc3n2)c(C)c1 was read as Mdm2-MdmX inh -21.5, KLF5 inh -47.9, Gli-Sufu antag -3.0, aSyn UTR inh 65.9*, 697 NFkB inh -30.7 and Jurkat NFkB inh -29.3.
`COC(=O)C[C@](O)(CCCC(C)(C)O)C(=O)O[C@@H]1C(OC)=C[C@]23CCCN2CCc2cc4c(cc2[C@H]13)OCO4` gave aSyn UTR inh 126.9*.
COc1cccc(CN(C)C(=O)c2cccc(NC(=O)CC3SC(N4CCCCC4)=NC3=O)c2)c1OC (stereo not given) was read as Mdm2-MdmX inh 11.7, Gli-Sufu antag -4.3, 697 NFkB inh 9.1 and Jurkat NFkB inh 2.2.
`CN(CCO)CCC(=O)NC1(C)CS(=O)(=O)CC1S(=O)(=O)O` (stereo not given) gave Mdm2-MdmX inh -8.2, KLF5 inh -15.2, Gli-Sufu antag 7.1, aSyn UTR inh -11.1, 697 NFkB inh 1.9 and Jurkat NFkB inh -2.8.
O=C(CNc1ccc2c(c1)OCO2)N/N=C\c1cn(Cc2ccccc2)c2ccccc12 was read as Mdm2-MdmX inh 7.9, KLF5 inh -24.0, Gli-Sufu antag 1.1, aSyn UTR inh 81.2*, 697 NFkB inh 6.8 and Jurkat NFkB inh 7.9.
O=C(O)/C=C/c1ccc(-n2ccnc2)cc1 was read as Mdm2-MdmX inh 16.4, KLF5 inh -18.1, Gli-Sufu antag 1.4, aSyn UTR inh 14.0, 697 NFkB inh 11.1 and Jurkat NFkB inh 16.1.
For N#C/C(=C\Nc1ccc2cn[nH]c2c1)c1nc(-c2ccccc2)cs1 the results were KLF5 inh 9.9, Gli-Sufu antag 1.5 and aSyn UTR inh -35.1.
`CS(=O)(=O)N(CC(=O)N1CCCCC1)c1cccc(F)c1` gave Mdm2-MdmX inh -1.2, KLF5 inh 11.9, Gli-Sufu antag 2.4, aSyn UTR inh 7.5, 697 NFkB inh -5.4 and Jurkat NFkB inh -4.5.
For C[n+]1c(-c2ccccc2)cc2c(=Cc3ccccc3)c3ccccc3n21 the results were Gli-Sufu antag 77.1*.
`Cc1c(Cl)cnc(NC(=O)COC(=O)c2ccc3ncsc3c2)c1Cl` gave Mdm2-MdmX inh -2.4, KLF5 inh 13.4, Gli-Sufu antag -64.8, aSyn UTR inh 67.1*, 697 NFkB inh -1.3 and Jurkat NFkB inh 1.2.
For COC(=O)c1c(C(C)=O)c(C)n(C)c1C the results were Mdm2-MdmX inh -4.3, KLF5 inh -20.2, Gli-Sufu antag -0.7, aSyn UTR inh 8.6, 697 NFkB inh 19.5 and Jurkat NFkB inh -6.6.
`CC(=O)Nc1ccc(S(=O)(=O)NC2=C(N3CCN(C)CC3)C(=O)c3ccccc3C2=O)cc1` gave Mdm2-MdmX inh 27.5, KLF5 inh -22.1, Gli-Sufu antag -8.9, aSyn UTR inh 70.6*, 697 NFkB inh -11.0 and Jurkat NFkB inh 29.3.
Screening Cc1c(C)c2ccc(OCC(=O)Nc3nccs3)cc2oc1=O returned Mdm2-MdmX inh -119.7, KLF5 inh -11.8, Gli-Sufu antag -35.2, aSyn UTR inh 66.2*, 697 NFkB inh 5.0 and Jurkat NFkB inh -24.7.
`COCc1cc(CN2CCCC2)c(O)c2ncccc12` gave Mdm2-MdmX inh 38.4, KLF5 inh 2.3, Gli-Sufu antag 3.9, aSyn UTR inh inconclusive, 697 NFkB inh -20.5 and Jurkat NFkB inh 17.7.
For COCCOC(=O)c1[nH]c2c(c1C)C(=O)CC(c1cc(OC)ccc1OC)C2 (stereo not given) the results were Mdm2-MdmX inh 48.2, KLF5 inh 22.2, Gli-Sufu antag -7.4, aSyn UTR inh -27.2, 697 NFkB inh 16.8 and Jurkat NFkB inh 37.5.
`Nc1nc(NCCOCCO)nc(NC2CCCCC2)c1[N+](=O)[O-]` gave Mdm2-MdmX inh 12.7, KLF5 inh -14.8, Gli-Sufu antag 7.2, aSyn UTR inh 67.6*, 697 NFkB inh -11.7 and Jurkat NFkB inh 6.5.
For Cn1c(-c2ccccc2)cnc1SCC(=O)N1CCCCC1 the results were Mdm2-MdmX inh 47.7, KLF5 inh -24.4, Gli-Sufu antag 16.8, aSyn UTR inh 82.8*, 697 NFkB inh -60.1 and Jurkat NFkB inh -42.6.
`O=C(Oc1c(CN2CCOCC2)cc(Cl)c2cccnc12)c1ccccc1Cl` gave Mdm2-MdmX inh 41.0, KLF5 inh 5.2, Gli-Sufu antag 18.5, aSyn UTR inh 105.2*, 697 NFkB inh -15.2 and Jurkat NFkB inh 9.0.
Screening CC1(C)Oc2cc3oc(-c4cc(O)cc(O)c4)cc3cc2CC1O (stereo not given) returned Mdm2-MdmX inh -7.8, Gli-Sufu antag 7.1, aSyn UTR inh 97.0*, 697 NFkB inh -85.3 and Jurkat NFkB inh -21.8.
Screening Brc1ccc(-c2nc(-c3ccccn3)no2)o1 returned Mdm2-MdmX inh 1.8, KLF5 inh -25.4, Gli-Sufu antag 0.7, aSyn UTR inh 79.5*, 697 NFkB inh -80.0 and Jurkat NFkB inh -69.3.
For O=C(COC(=O)c1ccc2ncsc2c1)Nc1ncc(Cl)cc1Cl the results were Mdm2-MdmX inh 11.1, KLF5 inh -5.2, Gli-Sufu antag -17.1, aSyn UTR inh -8.2, 697 NFkB inh -36.7 and Jurkat NFkB inh 17.5.
For O=C(/C=C/c1cccs1)NC(=S)NNC(=O)c1ccccc1O the results were Mdm2-MdmX inh 35.4, KLF5 inh 1.8, Gli-Sufu antag -3.0, aSyn UTR inh 103.0*, 697 NFkB inh 1.0 and Jurkat NFkB inh -12.3.
